Records with an inconclusive call do not appear. A call without a number means that no potency is given here. Activity calls are given as the source filed them. Unless noted, calls follow the shape of the dose curve; as a rule, active = well fitted curve in the direction sought with a large enough effect in the repeat runs; inconclusive = weak or mixed curves; inactive = no such curve, though single readings can be large; an effect the other way counts as inactive or inconclusive.
Tests used:
[1] = qHTS assay to identify small molecule antagonists of the glucocorticoid receptor (GR) signaling pathway - cell viability counter screen (AID 720693); also: nearly all actives have a fitted effect of over 55% in size; also: potency is read from the fitted curve at half-maximal effect
[2] = qHTS assay to identify small molecule antagonists of the androgen receptor (AR) signaling pathway - cell viability counter screen (AID 743033; also: nearly all actives have a fitted effect of over 45% in size; also: potency is read from the fitted curve at half-maximal effect)
[3] = qHTS assay to identify small molecule antagonists of the androgen receptor (AR) signaling pathway using the MDA cell line - cell viability counter screen (AID 743041; also: nearly all actives have a fitted effect of over 45% in size; also: potency is read from the fitted curve at half-maximal effect)
Summary of the method: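 Viability read by CellTiter-Fluor fluorescence in the same wells as the antagonist screen, added after 15.5 h of a 16 h, 37C exposure. Human breast carcinoma MDA-kb2 AR-luc cells, compounds co-dosed with agonist R1881.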

[4] = biological target: Androgen receptor (Homo sapiens) (UniProt P10275); assay: qHTS assay to identify small molecule antagonists of the androgen receptor (AR) signaling pathway (AID 743035; active = well fitted inhibition curve with a large enough effect in the signal ratio in the repeat runs, not every such curve was filed as active; the % refers to the signal ratio; also: potency is read from the fitted curve at half-maximal effect)
Sequence of Androgen receptor (Homo sapiens) (P10275 whole entry, looked up): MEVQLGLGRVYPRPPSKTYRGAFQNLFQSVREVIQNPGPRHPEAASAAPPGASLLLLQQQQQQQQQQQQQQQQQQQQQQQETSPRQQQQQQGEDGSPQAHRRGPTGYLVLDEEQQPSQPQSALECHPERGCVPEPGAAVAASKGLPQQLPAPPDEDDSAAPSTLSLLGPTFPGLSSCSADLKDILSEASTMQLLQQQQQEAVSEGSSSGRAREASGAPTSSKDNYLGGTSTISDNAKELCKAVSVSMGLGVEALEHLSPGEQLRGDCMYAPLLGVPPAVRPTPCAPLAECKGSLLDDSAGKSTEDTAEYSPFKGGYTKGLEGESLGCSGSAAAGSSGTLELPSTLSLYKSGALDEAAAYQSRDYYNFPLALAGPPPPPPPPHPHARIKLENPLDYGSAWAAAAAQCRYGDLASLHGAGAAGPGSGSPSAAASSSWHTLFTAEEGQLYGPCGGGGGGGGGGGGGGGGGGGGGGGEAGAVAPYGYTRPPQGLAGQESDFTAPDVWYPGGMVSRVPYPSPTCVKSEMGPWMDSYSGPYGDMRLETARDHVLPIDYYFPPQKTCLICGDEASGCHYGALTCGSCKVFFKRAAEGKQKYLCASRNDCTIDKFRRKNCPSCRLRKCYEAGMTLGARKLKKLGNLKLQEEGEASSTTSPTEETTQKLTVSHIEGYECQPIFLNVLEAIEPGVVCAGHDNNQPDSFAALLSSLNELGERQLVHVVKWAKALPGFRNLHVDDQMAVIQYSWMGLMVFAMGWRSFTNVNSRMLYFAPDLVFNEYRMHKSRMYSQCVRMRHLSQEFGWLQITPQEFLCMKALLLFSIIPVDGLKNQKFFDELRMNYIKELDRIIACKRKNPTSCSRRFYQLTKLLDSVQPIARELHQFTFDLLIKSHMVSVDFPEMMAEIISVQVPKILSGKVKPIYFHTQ
Summary of the method: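 Antagonist mode: AR-bla HEK293 cells co-treated with test compounds and agonist R1881 for 16 h at 37C, 5% CO2. Beta-lactamase activity read as FRET fluorescence after 2 h room-temperature substrate loading.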

[5] = biological target: Androgen receptor (Homo sapiens) (UniProt P10275); assay: qHTS assay to identify small molecule agonists of the androgen receptor (AR) signaling pathway using the MDA cell line (AID 743040; also: nearly all actives have a fitted effect of over 20% in size)
Summary of the method: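 Luciferase agonist assay: 16 h compound exposure at 37C without CO2 in MDA-kb2 AR-luc cells, whose MMTV promoter responds to both AR and GR. Luminescence measured after 30 min room-temperature incubation with ONE-Glo.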

[6] = biological target: Androgen receptor (Homo sapiens) (UniProt P10275); assay: qHTS assay to identify small molecule antagonists of the androgen receptor (AR) signaling pathway using the MDA cell line (AID 743042; also: nearly all actives have a fitted effect of over 55% in size)
Summary of the method: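 Antagonist mode: compounds plus R1881 agonist added to MDA-kb2 AR-luc cells, incubated 16 h at 37C. Luciferase reporter luminescence quantified, with multiplexed CellTiter-Fluor readout for cell viability.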

[7] = qHTS assay for identifying genotoxic compounds that show differential cytotoxicity against isogenic chicken DT40 cell lines with known DNA damage response pathways - Rad54/Ku70 mutant cell line (AID 743015); also: nearly all actives have a fitted effect of over 60% in size; also: potency is read from the fitted curve at half-maximal effect
[8] = qHTS assay for identifying genotoxic compounds that show differential cytotoxicity against isogenic chicken DT40 cell lines with known DNA damage response pathways - Rev3 mutant cell line (AID 743014); also: potency is read from the fitted curve at half-maximal effect; nearly all actives have a fitted effect of over 55% in size
[9] = biological target: Androgen receptor (Homo sapiens) (UniProt P10275); assay: qHTS assay to identify small molecule agonists of the androgen receptor (AR) signaling pathway (AID 743036; active = well fitted activation curve with a large enough effect in the signal ratio in the repeat runs, with a control signal flat, not every such curve was filed as active; the % refers to the signal ratio)
Summary of the method: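 In this Tox21 qHTS, 2,000 HEK293 AR-bla cells per well were incubated with compounds for 16 h at 37C and 5% CO2. Fluorescence intensity was recorded 2 h after adding LiveBLAzer B/G FRET substrate at room temperature.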

[10] = qHTS assay for identifying genotoxic compounds that show differential cytotoxicity against isogenic chicken DT40 cell lines with known DNA damage response pathways - wild type cell line (AID 743012); also: potency is read from the fitted curve at half-maximal effect; nearly all actives have a fitted effect of over 60% in size
Summary of the method: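 Viability by ATP luminescence (CellTiter-Glo, 30 min RT) after 40 h compound treatment at 37 C/5% CO2, using 300 parental DNA repair-proficient DT40 cells per well.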

Question: With `CCNc1nc(NC(C)CC)nc(OC)n1` (stereo not drawn) as the compound, how does the Potency [1] read?
Answer: inactive

Question: What about the Potency [2] of the same compound?
Answer: inactive

Question: What about the Potency [3] of the same compound?
Answer: inactive

Question: For `CC1(C)C(=O)N(Br)C(=O)N1Br`, which Potency [1] is on record?
Answer: inactive

Question: What about the Potency [2] of the same compound?
Answer: inactive

Question: What about the Potency [4] of the same compound?
Answer: inactive

Question: And the Potency [5]?
Answer: inactive

Question: What about the Potency [3] of the same compound?
Answer: inactive

Question: And the Potency [6]?
Answer: inactive

Question: For `CCOC(=O)COc1ccc(C)cc1`, which Potency [1] is on record?
Answer: inactive

Question: What about the Potency [7] of the same compound?
Answer: inactive

Question: What about the Potency [3] of the same compound?
Answer: inactive

Question: Which Potency [1] does the source give for `CC(C)OC(=O)c1cc(C(=O)OC(C)C)cc([N+](=O)[O-])c1` here?
Answer: inactive

Question: What about the Potency [7] of the same compound?
Answer: 55.8 µM (active)

Question: What about the Potency [2] of the same compound?
Answer: inactive

Question: With `CCCCCCCCCCCCCC[n+]1ccccc1` as the compound, how does the Potency [1] read?
Answer: 13.8 µM (active)

Question: And the Potency [7]?
Answer: 0.109 µM (active)

Question: And the Potency [2]?
Answer: 12.3 µM (active)

Question: What about the Potency [3] of the same compound?
Answer: 4.33 µM (active)

Question: Which Potency [1] does the source give for `CN1[C@@H]2CC[C@@H]1CC(OC(=O)C(CO)c1ccccc1)C2` (stereo partly drawn) here?
Answer: inactive

Question: And the Potency [3]?
Answer: inactive

Question: Which Potency [1] does the source give for `NCCCC(O)(P(=O)(O)O)P(=O)(O)O` here?
Answer: inactive

Question: What about the Potency [3] of the same compound?
Answer: inactive

Question: Which results are given for `CCCCCCCCCCCC(=O)N(CC)CC`?
Answer: Potency [1]: inactive; Potency [8]: 30.6 µM (active); Potency [2]: inactive; Potency [3]: inactive

Question: What does the source list for `C=CC(C)(CCC=C(C)C)OC(=O)/C=C/c1ccccc1` (stereo not drawn)?
Answer: Potency [1]: inactive; Potency [4]: inactive; outcome [9]: inactive; Potency [5]: inactive; Potency [3]: inactive; Potency [6]: inactive

Question: Which Potency [1] does the source give for `CCCCCCCC/C=C\CCCCCCCC(=O)N(C)CC(=O)O` here?
Answer: 49 µM (active)

Question: What about the Potency [7] of the same compound?
Answer: 27.3 µM (active)

Question: Which Potency [1] does the source give for `O=C1OC(=O)c2cccc3cccc1c23` here?
Answer: inactive

Question: And the Potency [7]?
Answer: 13.8 µM (active)

Question: What about the Potency [2] of the same compound?
Answer: inactive

Question: And the Potency [3]?
Answer: inactive

Question: For `CCCCCCCCCCCCCCNCCO`, which Potency [1] is on record?
Answer: inactive

Question: What about the Potency [8] of the same compound?
Answer: 21.1 µM (active)

Question: And the Potency [7]?
Answer: 11.9 µM (active)

Question: What about the Potency [3] of the same compound?
Answer: inactive

Question: With `CN1[C@@H]2CC[C@H]1CC(OC(=O)C(CO)c1ccccc1)C2` (stereo partly drawn) as the compound, how does the Potency [1] read?
Answer: inactive

Question: What about the Potency [2] of the same compound?
Answer: inactive

Question: And the Potency [3]?
Answer: inactive

Question: Which results are given for `COC(=O)C1=C(C)NC(C)=C(C(=O)OCCCN2CCC(c3ccccc3)(c3ccccc3)CC2)C1c1cccc([N+](=O)[O-])c1` (stereo not drawn)?
Answer: Potency [10]: 4.73 µM (active); Potency [8]: 6.68 µM (active); Potency [7]: 6.68 µM (active); Potency [2]: 21.3 µM (active); Potency [4]: 16.9 µM (active); Potency [5]: inactive

Question: What does the source list for `CCN(CC)CCOc1ccc(C(O)(Cc2ccc(Cl)cc2)c2ccc(C)cc2)cc1` (stereo not drawn)?
Answer: Potency [10]: 2.11 µM (active); Potency [8]: 2.11 µM (active); Potency [7]: 2.98 µM (active); Potency [2]: 16.9 µM (active)

Question: Which Potency [1] does the source give for `CC(COC(=O)c1ccccc1)OC(=O)c1ccccc1` (stereo not drawn) here?
Answer: inactive

Question: What about the Potency [7] of the same compound?
Answer: 61.1 µM (active)

Question: And the Potency [2]?
Answer: inactive

Question: For `COC(=O)[C@]1(C)CCC[C@@]2(C)[C@H]1CC=C1C=C(C(C)C)CC[C@@H]12`, which Potency [1] is on record?
Answer: inactive

Question: And the Potency [7]?
Answer: 61.1 µM (active)

Question: What about the Potency [2] of the same compound?
Answer: inactive

Question: And the Potency [3]?
Answer: inactive
